Results as given in PubChem BioAssay (NCI).
Compounds without any hit were thinned out: in the full panel of roughly 83,000, 20% have a hit.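 Single-dose data. Exposure time 48 hours. Values below 10 considered active.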 Unmarked numbers belong to inactive results. The source made the active and inactive calls.

Legend:
Assay in all cases: NCI-60 one-dose screen, 48 h (100 = growth as untreated, 0 = no growth, -100 = all killed)
Settings in all cases: 10 µM unless noted
DU-145 prostate = test system: DU-145 prostate
K-562 leukemia = test system: K-562 leukemia
MALME-3M melanoma = test system: MALME-3M melanoma
MDA-MB-231 breast = test system: MDA-MB-231 breast
RXF 393 renal = test system: RXF 393 renal
SF-268 CNS = test system: SF-268 CNS
SF-295 CNS = test system: SF-295 CNS
SF-539 CNS = test system: SF-539 CNS
M14 melanoma = test system: M14 melanoma

Compound | growth (DU-145 prostate) | growth (K-562 leukemia) | growth (MALME-3M melanoma) | growth (MDA-MB-231 breast) | growth (RXF 393 renal) | growth (SF-268 CNS) | growth (SF-295 CNS) | growth (SF-539 CNS) | growth (M14 melanoma)
COc1ccc(/C(=N/O)c2cc(OC)c(OC)c(OC)c2)c(OC)c1N | 39% | 14.7% | 53.1% | 55.3% | 23.2% | 49.1% | 6.4% (active) | 3.96% (active) | 21%
COc1ccc2c(c1)C=CC(C#N)N2C(=O)c1ccccc1 (centres undefined) | 3.08% (active) | 7.66% (active) | 66.8% | 25.4% | 30.4% | 34% | -1.96% (active) | -21.2% (active) | 15.9%
N#CC1=C(N)n2nc(-c3ccncc3)nc2NC1c1cccc2ccccc12 (centres undefined) | 93.3% | 80.9% | 82% | 77.6% | 87.4% | 94.5% | 90.5% | 88.2% | 90.1%
CC/C=C\C[C@H](O)C/C=C1/C(=O)C(Cl)=C[C@@H]1C/C=C\CCCC(=O)OC | -67.1% (active) | 2.41% (active) | -9.56% (active) | -55.2% (active) | -62.8% (active) | -35% (active) | -19.6% (active) | -4.69% (active) | -32.4% (active)
CC(=O)N1Cc2ccccc2C(C)Cc2cc(Cl)ccc21 (centres undefined) | 114% | 102% | 103% | 102% | 124% | 104% | 110% | 107% | 103%
CCOc1ccc(/C=C/C=N/NC(N)=S)cc1 | 92.9% | 56% | 82% | 66.6% | -0.439% (active) | 92.1% | 96.7% | 74.3% | 95.7%
CC/C=C\C[C@H]1C/C=C2/C(=O)C(Cl)=C[C@@H]2C/C=C\CCCC(=O)O1 | -91% (active) | -11.6% (active) | -42.6% (active) | -13% (active) | -90.1% (active) | -55.4% (active) | -63% (active) | -72.6% (active) | -47.1% (active)
COc1ccc(/C=C/C(=O)OCC(=O)NNC(=O)c2ccccc2)cc1OC | 101% | 90.2% | 105% | 94.8% | 97.1% | 108% | 89.6% | 91% | 107%
CCCC1OC(c2ccc(C(C)C)cc2)OCC1CC (centres undefined) | 110% | 102% | 106% | 107% | 115% | 103% | 104% | 96.3% | 101%
CCCCn1c(=O)c(C2CNC(=O)c3ccccc3N2)cc2ccccc21 (centres undefined) | 108% | 99.3% | 107% | 77.5% | 111% | 98.9% | 96.8% | 89.9% | 107%
Cc1ccnc2nc(C(=O)OCC(=O)Nc3ccc(-c4ccccc4)cc3)nn12 | 109% | 61.8% | 115% | 104% | 49.7% | 113% | 92.7% | 95.6% | 99.9%
Cn1c(=O)c2c(nc3n2CCN(CCc2ccc(OCCN4CCOCC4)cc2)C3)n(C)c1=O | 109% | 109% | 106% | 104% | 111% | 105% | 106% | 109% | 105%
COc1cc(-c2csc(NC(=O)Nc3ccc(Cl)cc3Cl)n2)cc(OC)c1OC | 46.6% | 15.8% | 45% | 54.7% | 49.9% | 33.6% | 19.2% | 29.4% | 34.9%
CN1CCN(CCCOc2ccc3nc(Nc4ccc(C(F)(F)F)c(Cl)c4)ccc3c2)CC1 | 20.1% | -47.2% (active) | -47.1% (active) | -53.3% (active) | 6.61% (active) | 11.5% | -52.8% (active) | -49% (active) | -19.8% (active)
O=C(Cc1c(F)cccc1Cl)Nc1ccc(S(=O)(=O)Nc2ncccn2)cc1 | 104% | 89.7% | 124% | 109% | 38.1% | 116% | 92.5% | 96.5% | 110%
COC(=O)CC/C(C)=N\Nc1ccc([N+](=O)[O-])cc1 | 85.5% | 4.87% (active) | 104% | 79.6% | 101% | 72.4% | 72.4% | 65.8% | 20.4%

Compound | growth (DU-145 prostate) | growth (K-562 leukemia) | growth (MALME-3M melanoma) | growth (MDA-MB-231 breast) | growth (RXF 393 renal) | growth (SF-268 CNS) | growth (SF-295 CNS) | growth (SF-539 CNS) | growth (M14 melanoma)
O=C(c1ccccc1)C(Cl)C(Cl)c1ccccc1 (centres undefined) | 45.7% | -1.74% (active) | 4.33% (active) | 25.8% | 17.2% | 82.5% | 104% | 31% | 46.8%
COc1ccc2c(c1)NC(=O)CN2c1nc(NC2CC2)nc2ccccc12 | 0.326% (active) | 8.2% (active) | 70.3% | 14.9% | 39.2% | 21.9% | 0.0109% (active) | -15% (active) | 6.86% (active)
O=C(Nc1ccc(F)cc1)c1cc([N+](=O)[O-])ccc1O | 78.3% | 45.3% | 37.4% | 65.9% | 68.2% | 72.9% | 78.6% | 47.3% | 75.7%
O=C(Cc1n[nH]c(=O)c2ccccc12)OCc1c(Cl)cccc1Cl | 130% | 46.4% | 100% | 72.9% | 52.5% | 60.9% | 55.1% | 94.9% | 97.4%
C=C1C(=O)O[C@H]2[C@H]1CC/C(COC(=O)NCc1cc(OC)c(OC)c(OC)c1)=C\CC[C@@]1(C)O[C@@H]21 | 43.3% | 16.3% | 101% | 56.5% | 60.4% | 68.5% | 99.4% | 65.1% | 49.9%
CC(C)CCC[C@@H](C)[C@H]1CC[C@H]2[C@@H]3CC[C@H]4C/C(=N/O)CC[C@]4(C)[C@H]3CC[C@]12C | 116% | 91.2% | 104% | 98.8% | 102% | 110% | 101% | 109% | 104%
CC(C)N(Cc1ccc(CN(C(=O)CCl)C(C)C)cc1)C(=O)CCl | 12% | 14% | -63.2% (active) | -2.71% (active) | 45.6% | -50.7% (active) | 28.2% | -84% (active) | 1.15% (active)
O=C(c1c[nH]c2ccccc12)C(Sc1nc2ccccc2c(=O)[nH]1)c1ccccc1 (centres undefined) | 94.3% | 101% | 88.7% | 91.6% | 26.1% | 105% | 93.1% | 89.2% | 104%
CC(=O)c1cc(C(=O)c2ccc3c(c2)Sc2ccccc2N3)c2cc(C)ccn12 | 0.638% (active) | 5% (active) | 68.2% | 3.24% (active) | 49.3% | 22.1% | -1.7% (active) | -32.5% (active) | 17.2%
O=[N+]([O-])c1cccc(-c2cc(-c3cc(Br)ccc3O)[nH]n2)c1 | 35.1% | 12.4% | 5.27% (active) | 27% | 58.1% | 23.6% | 40.4% | 34% | 35.6%
O=C1OC(c2ccccc2)=N/C1=C\c1ccc([N+](=O)[O-])cc1 | 109% | 112% | 89% | 94.1% | 101% | 101% | 103% | 99.2% | 95.4%
O=C1CCC(=O)N1Cc1ccccc1 | 105% | 108% | 110% | 98% | 87% | 94.7% | 102% | 105% | 94.7%
C=C1C(=O)O[C@H]2[C@H]1CC/C(Cn1cc(-c3ccsc3)nn1)=C\CC[C@@]1(C)O[C@@H]21 | -83.5% (active) | -16.2% (active) | -66.4% (active) | -58% (active) | -56.7% (active) | -25.8% (active) | 53.9% | -72.1% (active) | -56.7% (active)
O=C(CNC(=O)c1cccc2ccccc12)Nc1ccccc1Oc1ccccc1 | 3.85% (active) | 7.84% (active) | 71.8% | 15% | 31.1% | 18.1% | 13.6% | 1.63% (active) | 17.2%
CCN(Cc1ccc(CN(CC)C(=O)C(Br)Br)cc1)C(=O)C(Br)Br | 14.1% | 27.1% | 52.6% | 28.2% | 67.9% | 51.6% | 45.9% | 53.6% | 24.9%
